Assay outcomes from PubChem.
APP transl inh: APP translation inhibition | inhibition, % at 2 µM | SH-SY5Y APP 5'UTR-luciferase reporter, luminescence | hit rate 0.82% among 190,000;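 active means inhibition above a set limit, derived from the sample mean plus 3 SD, cut at about 45% in these data; inconclusive means one replicate passes the limit while the other fails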
IEC-6 cytotox: counter-screen for KLF5 inhibitors: cytotoxicity in IEC-6 cells; hit rate 0.78% among 290,000; inhibition, % at 5 µM; AID 1825; IEC-6 cytotoxicity, luminescence viability; in the data active means inhibition above about 22%;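 further: 0% = plate median of test compound wells and 100% = cytotoxic reference compound wells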
aSyn 5UTR inh: MLPCN primary screen, SNCA 5' untranslated region; alpha-synuclein 5'UTR reporter, inhibitor activity; inhibition, % (tested at 7.5 µM); hit rate 0.82% among 300,000; in the data active means inhibition above about 60%; inconclusive means no clear call, values can overlap the other calls;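 further: H4 neuroglioblastoma cells stably carrying SNCA 5'UTR luciferase fusion; 0% = DMSO wells and 100% = positive control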
BaF3 tox: reduces parental Ba/F3 cell viability, JAK2V617F counter-screen. CellTiter-Glo ATP luminescence. inhibition, % at 5.6 µM. hit rate 1.1% among 220,000. AID 1486;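 active means inhibition above a per-campaign cutoff, the mean inhibition of all tested compounds plus 3 SD, cut at about 27% in these data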;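 further: 0% = DMSO wells and 100% = JAK Inhibitor I control wells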
KLF5 inhibitor: suppresses KLF5 promoter-driven expression. DLD-1 KLF5 promoter-luciferase reporter, luminescence. AID 1700. hit rate 0.23% among 290,000. inhibition, % at 5 µM;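 active means inhibition above a per-plate limit of that plate's mean compound inhibition plus 3 SD, cut at about 60% in these data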;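 further: 0% = DMSO wells and 100% = LY294002 at 200 µM; higher means less KLF5 promoter-driven luciferase light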
Ba/F3 V617F tox: lowers viability of Ba/F3 cells expressing EpoR and JAK2V617F | inhibition, % at 5.6 µM | ATP luminescence | AID 1446 | hit rate 1.1% among 220,000;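 active means inhibition above the campaign mean plus 3 SD over all tested compounds, cut at about 24% in these data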;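 further: cytokine-independent growth of Ba/F3 cells driven by EpoR plus mutant JAK2; 0% = DMSO-treated cells and 100% = JAK inhibitor I control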
Starred values were filed as active, the others as inactive; ? = inconclusive; . = no result shown. Most compounds without a hit are left out; they make up all but 2.2% or so of the library.

SMILES	APP transl inh	IEC-6 cytotox	aSyn 5UTR inh	BaF3 tox	KLF5 inhibitor	Ba/F3 V617F tox
Cc1cccc(NC(=O)c2ccccc2O)c1C	-56.1	4.2	-173.9	3.0	-169.6	4.0
O=C(Nc1ccccn1)c1onc2c1CCCC2	-149.6	4.3	96.4*	7.9	-100.5	1.5
O=C(Nc1ccccc1Cl)c1ccc(=O)[nH]n1	.	2.7	2.6	.	-1.0	.
COc1cc2c(cc1OC)CN(C(C)C(=O)N1CCc3ccccc31)CC2 (configuration not stated)	1.9	0.8	2.7	6.2	-21.1	-0.5
O=C(CSc1n[nH]c(-c2ccccn2)n1)Nc1cccc(Cl)c1	.	-0.8	86.4*	.	59.3	.
Cc1ccc(NS(=O)(=O)N(C)C)cc1	15.9	-4.3	-0.8	3.8	-40.9	-1.5
CCN1CCN(Cc2ccc(NC(=O)c3ccc(C)c(NC(=O)c4ccno4)c3)cc2C(F)(F)F)CC1	.	.	67.1*	.	.	.
COC(=O)CCn1nnc(-c2ccc(C(C)C)cc2)n1	76.7*	-4.5	119.1*	0.1	44.6	-2.8
CC(C)/C=C1\CC/C(=C\c2cccnc2)C1=O	18.7	-3.5	-61.6	4.7	-34.6	-2.0
Cc1c(C#N)c2ccccc2n1CC(=O)N1CCCc2ccccc21	9.1	1.5	26.1	2.2	-18.6	-1.1
O=C(O)CCC(=O)NNc1nc2ccccc2nc1-c1ccccc1	-7.8	0.2	-30.8	90.0*	-49.5	0.8
COc1ccc(Nc2nc(-c3c(C)nc4ncccn34)cs2)cc1	94.1*	86.2*	.	82.5*	84.3*	82.5*
CC1CCN(c2ccc([N+](=O)[O-])cc2C(=O)O)CC1	-14.6	-2.8	21.3	4.1	-37.8	-1.2
COc1ccc(-c2cc3nc(CCl)[nH]c(=O)c3s2)cc1	.	8.5	71.2*	.	38.8	.
Cc1ccc(C(c2nnnn2CC2CCCO2)N2CCN(c3cccc(C)c3C)CC2)cc1 (configuration not stated)	-4.6	-2.0	11.7	3.3	-46.7	-0.8
O=C1CCC(=O)N1c1ccc(-c2nc3ccccc3s2)cc1	-106.7	-2.2	-119.8	88.6*	-83.0	2.3
COC(=O)/C(C#N)=C/c1c(Oc2cc(C)cc(C)c2)nc2c(C)cccn2c1=O	-7.8	-1.0	-19.6	7.4	1.1	4.7
NC(=O)c1nc(N2CCOCC2)nc(N2CCOCC2)n1	-2.6	2.8	8.9	6.9	-19.0	2.2
O=C(COc1ncnc2ccccc12)NCC1CCCO1 (configuration not stated)	10.5	-0.7	-16.7	12.4	-29.7	3.9
Oc1ccc(-c2cnc3ccccc3n2)cc1	.	.	-72.3	.	.	.
CC(C)C(=O)c1cn(CC(=O)NCc2ccco2)c2ccccc12	-13.0	2.8	-42.4	2.8	4.1	1.7
COc1ccc(Cn2c(C3CC3)nc3ccc(NC(C)=O)cc3c2=O)cc1	-142.3	0.4	-120.6	3.0	-98.7	-0.9
CCOC(=O)C1C2C=CC3(CN(c4ccccc4CC)C(=O)C13)O2 (configuration not stated)	-81.0	-3.3	2.9	-0.4	-2.8	-2.2
COCCNc1nc2c(c(=O)n(C)c(=O)n2C)n1Cc1cccc(C)c1	-2.6	1.1	15.3	43.5*	-10.0	45.0*
Cc1ccc2c(c1)c(C)cc[n+]2Cc1ccccc1	-4.6	5.2	-11.3	69.8*	26.9	93.6*
SMILES	APP transl inh	IEC-6 cytotox	aSyn 5UTR inh	BaF3 tox	KLF5 inhibitor	Ba/F3 V617F tox
CCOC(=O)c1ccc(NC(=O)c2cccc(S(=O)(=O)N3c4ccccc4CC3C)c2)s1 (configuration not stated)	-22.2	10.7	83.1*	10.1	-20.4	5.6
Cc1cc(C(F)F)n2nc(C(=O)Nc3cccnc3Cl)nc2n1	-4.5	4.4	8.5	94.9*	3.1	-4.1
O=C(N1CCN(CCO)CC1)N1c2ccccc2CCc2ccccc21	.	-1.9	-7.1	-2.8	-7.8	-3.0
Cc1cccc(OCC(=O)Nc2cccc3nsnc23)c1	-18.4	-6.0	-82.0	1.2	-27.1	-1.9
CC(=O)C1=NN(c2ccccc2)C(c2cccs2)N1c1ccccc1 (configuration not stated)	9.5	-2.7	.	43.3*	-41.4	22.0
Cc1c(C#N)c(NC(=O)CCl)n(Cc2ccc(F)cc2)c1C	-11.9	5.7	-25.5	-1.3	11.0	15.6
CC1CCC(C(C)C)C(OC(=O)Cn2c(-c3ccc(Cl)cc3)[n+](C)c3ccccc32)C1 (configuration not stated)	.	8.4	?	95.2*	-16.8	98.7*
COc1ccc(CN=C(NS(=O)(=O)c2cccs2)SC)cc1	-9.3	6.7	34.3	0.0	-7.5	0.4
CC(C(=O)N1CCc2ccccc21)N1CCc2ccccc2C1 (configuration not stated)	-10.6	4.4	7.6	41.4*	-32.7	9.3
CC(C)c1c(C(=O)N/N=C/c2ccc3c(c2)OCO3)nnn1-c1nonc1N	.	-1.1	-33.7	.	-40.3	.
Cc1ccc(C#N)c(SCc2nnc(-c3ccc(Cl)cc3)o2)n1	-30.1	-4.7	89.7*	6.0	-71.7	-1.7
CC(=O)c1cccc(NC(=O)Cn2c(=O)oc3cc(S(=O)(=O)N4CCCC4)ccc32)c1	.	6.2	-1.8	2.1	-13.9	-1.9
Clc1cccc(Nc2ncnc3ccc(Br)cc23)c1	-8.3	30.4*	-51.3	6.2	2.4	3.8
Cc1cc(=O)[nH]c(N=N/C(=N/Nc2ccccc2C)c2ccccc2)n1	4.1	2.5	81.6*	2.0	-27.7	0.8
NC(=NCCCCCCN=C(N)/N=C(\N)Nc1ccc(Cl)cc1)/N=C(\N)Nc1ccc(Cl)cc1	.	3.8	96.1*	.	-12.2	.
O=C(CSc1nc2ccccc2n1Cc1ccc(Cl)cc1)N/N=C/c1ccc(C(=O)O)cc1	53.9*	-4.5	19.4	6.4	-18.3	-0.4
O=C(/C=C/c1ccccc1)Nc1nc(-c2ccncc2)cs1	-2.3	5.5	-5.4	42.8*	-64.1	39.2*
Fc1ccc(N2Cc3ccsc3C=N2)cc1	-38.6	8.2	-64.0	1.1	-4.2	-0.8
O=C(NC(=S)NNC(=O)[C@H]1C[C@@H]1c1ccccc1)c1cccc(F)c1	.	4.4	67.2*	-4.1	-16.2	-2.1
O=C(NCCc1ccc(Cl)cc1)c1cccs1	-66.7	2.6	-156.2	5.7	-73.4	2.5
C(=N\Nc1nc2ccccc2[nH]1)/c1cccc2cccnc12	.	-0.3	73.4*	50.5*	25.6	91.3*
CC(=O)c1ccc(OCc2ccc(C(=O)c3ccccc3)cc2)cc1	8.3	-3.3	-4.6	4.9	-7.3	-2.0
CCOC(=O)c1ccc(NC2c3ccccc3C(=O)N2c2cccnc2)cc1 (configuration not stated)	-50.1	19.5	42.8	27.4*	-7.3	19.8
CCC(C)(C)c1ccc(OCCCC[n+]2cccc(C)c2)c(C(C)(C)CC)c1	2.6	16.2	20.9	87.0*	26.5	101.4*
Cc1ccc(S(=O)(=O)N(CC(=O)Nc2ccccc2C(=O)O)c2ccc(Cl)cc2)cc1	-1.5	4.8	2.1	-1.7	-32.0	-2.4
CC/C(C)=N/NS(=O)(=O)c1ccc(C)c([N+](=O)[O-])c1	.	0.8	22.4	-7.8	0.2	-1.1
